IL-1B inflam inh: inhibitors of inflammasome signaling (IL-1 beta secretion) | AID 743279 | 4.7% of 360,000 active | activity change, % at 57.5 µM | THP-1 LPS/ATP IL-1B secretion, AlphaLISA, 16 h; active compounds read low; in the data active = activity change below about -50%; inconclusive = mostly about -30% to -49%
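Secreted IL-1B measured by AlphaLISA bead assay after 16 h compound exposure of THP-1 cells; compounds (final up to 57.5 uM) added 1 h before LPS (250 ng/mL) and ATP (1.25 mM) stimulation; lower signal means less secretion.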
DT40 TDP1 CPT: growth inhibition of DT40 Tdp1-/-;hTDP1 cells with camptothecin (screen for TDP1 inhibitors) | chicken DT40 Tdp1-/-;hTDP1 cells + 20 nM CPT, ATP luminescence, 48 h | 12% of 420,000 active | Potency, µM (top dose mostly 46.2 µM), inactives show top-dose activity change, negative = growth inhibition, most hits filed as inhibitors; note: potency is the fitted concentration of half-maximal effect; nearly all actives have a fitted effect of over 55% in size
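Chicken DT40 Tdp1-/- cells stably complemented with human TDP1 were seeded at 400 cells/well in medium containing 20 nM camptothecin, exposed to pin-transferred compounds, and grown at 37 °C for at least 48 hr. Viability was read as ATP luminescence.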
DT40 TDP1 no CPT: qHTS for Inhibitors of human tyrosyl-DNA phosphodiesterase 1 (TDP1): qHTS in cells in absence of CPT; DT40 Tdp1-/- hTDP1 cells, no CPT, ATP luminescence, 48 h; Potency, µM (series often up to 46.2 µM), for inactives: at the highest dose activity change, negative = growth inhibition, most hits filed as inhibitors; 15% of 420,000 active; note: potency is the fitted concentration of half-maximal effect; nearly all actives have a fitted effect of over 55% in size
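A cellular qHTS used chicken DT40 cells lacking endogenous Tdp1 but carrying stably transfected human TDP1. Compounds were applied without camptothecin, and cell growth kinetics were judged by ATP-dependent luminescence after ≥48 hr.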
HT1080NT lethal: kills 2HG-producing HT-1080-NT fibrosarcoma cells; 1.6% of 360,000 active; HT-1080-NT fibrosarcoma viability, CellTiter-Glo ATP luminescence, 48 h; Potency, µM (highest dose often 46.1 µM), without a hit: at the highest dose activity, negative = less viability, actives largely listed as cytotoxic;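 note: NT is the 2HG producing partner of a matched IDH1 knockdown line; potency is the fitted concentration of half-maximal effect; 0% = DMSO-treated cells and -100% = media-only wells without cells; nearly all actives have a fitted effect of over 55% in size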
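Compounds were tested in concentration-response format on HT-1080-NT cells for 48 hours at 37 degrees C. Cell viability came from CellTiter-Glo luminescence; curves were classified by r2, response magnitude and activity.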
HT1080 IDH1KD tx: toxicity to HT-1080 IDH1 knockdown cells (counter line) | HT-1080 IDH1 knockdown viability, ATP luminescence, 48 h | Potency, µM (highest dose often 46.1 µM), for inactives: at the top dose activity, negative = toxicity, most hits filed as cytotoxic | 2% of 360,000 active | AID 686971;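 note: potency is the fitted concentration of half-maximal effect; 0% = DMSO wells and -100% = cell-free medium wells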
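Viability of IDH1-knockdown HT-1080 fibrosarcoma cells was assessed by CellTiter-Glo after 48 h at 37 °C with titrated compound; concentration-effect curves were classified by fit quality and response size.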
ELG1 DNA repair: blocks ELG1-dependent DNA repair in HEK293T cells | HEK293T ELG1-luciferase reporter, luminescence, 16 h; DNA damage induced by 5-fluorouridine | Potency, µM (highest dose often 46.1 µM), for the others: at the top dose activity change, negative = inhibition, usual class: inhibitors | AID 504467 | 2.3% of 330,000 active; note: potency is the fitted concentration of half-maximal effect; nearly all actives have a fitted effect of over 55% in size
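Cells (2,000 per well) received 5-fluorouridine plus test compound or DMSO and were incubated 16 hr at 37 °C, 5% CO2. Luciferase activity was read by luminescence 30 min after ONE-Glo addition; signal suppression marked inhibition of damage-induced ELG1 function.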
* = called active by the depositor; ? = inconclusive; . = not tested or not shown; [ ] = dose if it differs, or a comment. A selection: hits, their analogues and other compounds. The true share with any hit is near 19%. Unless noted, calls come from the whole dose curve; as a rule, active = well fitted curve in the direction sought with a large enough effect; inconclusive = small, poorly fitted or top-dose-only effect, or another doubt; inactive = no such curve, though single readings can be large; an effect the other way counts as inactive or inconclusive. Unless noted, % is set by controls: 0 for no effect and ±100 for the full control effect.

SMILES | IL-1B inflam inh | DT40 TDP1 CPT | DT40 TDP1 no CPT | HT1080NT lethal | HT1080 IDH1KD tx | ELG1 DNA repair
CNc1nc(NCc2ccco2)c2ccccc2n1 | . | 10µM* | 15.8µM* | . | . | .
Cc1ccc(C(=O)N2CCN(C(=O)c3ccc(C)cc3)C2)cc1 | -2.5 | 3.7% | ? | 4.7% | 4.0% | 4.3%
Cc1ccc(OCC(=O)Nc2ccc3[nH]c(=O)sc3c2)cc1 | . | 5.4% | -24.8% | . | . | .
CCOC(=O)c1cnc2ccc(C)cc2c1NCCc1ccc(OC)c(OC)c1 | . | 14.6µM* | 14.6µM* | . | . | .
Cc1ccc(/C(O)=C/C(=O)C(=O)NC23CC4CC(CC(C4)C2)C3)cc1 | -13.5 | ? | 13µM* | 3.5% | 0.4% | ?
O=C1NC(=O)C(Cc2c[nH]c3ccccc23)N1 (centres undefined) | 20.5 | 2.3% | 2.9% | 8.8% | -1.0% | 3.4%
CCOc1cccc(CN2CCCC(CNC(=O)c3cccc(OC)c3OC)C2)c1 (centres undefined) | 11.7 | -29.9% | ? | -12.1% | -15.9% | -1.8%
CCc1cccc(NC(=O)CCS(=O)(=O)c2ccc(Br)cc2)c1 | 23.4 | 23.1µM* | 29.1µM* | 13.3% | 8.7% | -8.5%
CCN(CC)S(=O)(=O)c1ccc(N2CCOCC2)c(NC(=O)Cc2cccc3ccccc23)c1 | -1.3 | ? | 16.4µM* | -0.6% | -7.3% | 7.31µM*
Cc1cccc(OCC(=O)Nc2ccccc2OCc2cc(=O)n3cc(C)ccc3n2)c1 | . | 13µM* | ? | . | . | .
CCCC(=O)N(c1ccc2oc(-c3ccccc3)c(C(=O)OCC)c2c1)S(=O)(=O)c1ccc(C)cc1 | . | ? | 5.8µM* | . | . | .
O=c1oc2cc(O)ccc2cc1-c1nc2ccccc2o1 | 35.2 | ? | ? | -9.6% | -25.0% | .
CCCCc1ccc(/C=C2/C(=O)ON=C2c2ccccc2)s1 | 4.4 | -16.2% | ? | -5.1% | -2.5% | -2.2%
Cn1c(=O)c2c(nc(Oc3ccccc3)n2Cc2c(Cl)cccc2Cl)n(C)c1=O | . | 7.8% | 1.6% | . | . | .
NC(Cc1c[nH]c2ccccc12)C(=O)O (centres undefined) | . | -71.5% | ? | . | . | .
CCN1CCN(c2nc(-c3ccccc3)c3ccccc3n2)CC1 | ? | ? | ? | 13µM* | ? | -11.8%
CCOc1ccc(S(=O)(=O)Nc2ccc(C(=O)N(C)CC(=O)Nc3ccc(OC)cc3)cc2)cc1 | -15.5 | ? | -24.6% | 1.4% | 4.9% | -1.9%
CC1(C)Cc2ccccc2C(c2cc3ccccc3oc2=O)=N1 | 0.0 | ? | ? | 20.6µM* | ? | -20.4%
O=C(NCc1ccccc1Cl)C1CCN(S(=O)(=O)Cc2ccccc2)CC1 | . | -21.2% | -21.6% | . | . | .
Cc1cccc(N(C)C(=O)Cn2cnc3nc4c(cc3c2=O)CCCC4)c1 | . | -22.7% | -20.0% | . | . | .
COC(=O)c1cc(NC(=O)CN(c2ccc(OC)cc2)S(=O)(=O)c2ccc(F)cc2)ccc1Cl | 0.0 | 18.4µM* | 18.4µM* | -11.1% | -8.9% | ?
CCOC(=O)C1=CCCN(S(=O)(=O)c2ccc(C)cc2)C1 | 28.0 | ? | 20.6µM* | -0.6% | 9.9% | .
O=C(CCCCC(=O)NN=Cc1ccccc1O)NN=Cc1ccccc1O | 123.2 | 5.8µM* | 5.8µM* | ? | 6.51µM* | .
